Paper PMC4336329 (PLoS ONE, 2015)
In all, about 310,000 compounds went through this assay and about 2,200 (0.71%) showed an effect of 50% or more. The effect is printed as a negative number. The sample holds strong results, similar compounds and a random draw of the others, so the mix is not that of the screen.

target: human ether-à-go-go-related gene (hERG) potassium channel (human, UniProt Q12809); test: primary screen, population patch clamp on CHO cells stably expressing hERG; higher = less effect of the substance
Sequence (Q12809 whole entry, looked up): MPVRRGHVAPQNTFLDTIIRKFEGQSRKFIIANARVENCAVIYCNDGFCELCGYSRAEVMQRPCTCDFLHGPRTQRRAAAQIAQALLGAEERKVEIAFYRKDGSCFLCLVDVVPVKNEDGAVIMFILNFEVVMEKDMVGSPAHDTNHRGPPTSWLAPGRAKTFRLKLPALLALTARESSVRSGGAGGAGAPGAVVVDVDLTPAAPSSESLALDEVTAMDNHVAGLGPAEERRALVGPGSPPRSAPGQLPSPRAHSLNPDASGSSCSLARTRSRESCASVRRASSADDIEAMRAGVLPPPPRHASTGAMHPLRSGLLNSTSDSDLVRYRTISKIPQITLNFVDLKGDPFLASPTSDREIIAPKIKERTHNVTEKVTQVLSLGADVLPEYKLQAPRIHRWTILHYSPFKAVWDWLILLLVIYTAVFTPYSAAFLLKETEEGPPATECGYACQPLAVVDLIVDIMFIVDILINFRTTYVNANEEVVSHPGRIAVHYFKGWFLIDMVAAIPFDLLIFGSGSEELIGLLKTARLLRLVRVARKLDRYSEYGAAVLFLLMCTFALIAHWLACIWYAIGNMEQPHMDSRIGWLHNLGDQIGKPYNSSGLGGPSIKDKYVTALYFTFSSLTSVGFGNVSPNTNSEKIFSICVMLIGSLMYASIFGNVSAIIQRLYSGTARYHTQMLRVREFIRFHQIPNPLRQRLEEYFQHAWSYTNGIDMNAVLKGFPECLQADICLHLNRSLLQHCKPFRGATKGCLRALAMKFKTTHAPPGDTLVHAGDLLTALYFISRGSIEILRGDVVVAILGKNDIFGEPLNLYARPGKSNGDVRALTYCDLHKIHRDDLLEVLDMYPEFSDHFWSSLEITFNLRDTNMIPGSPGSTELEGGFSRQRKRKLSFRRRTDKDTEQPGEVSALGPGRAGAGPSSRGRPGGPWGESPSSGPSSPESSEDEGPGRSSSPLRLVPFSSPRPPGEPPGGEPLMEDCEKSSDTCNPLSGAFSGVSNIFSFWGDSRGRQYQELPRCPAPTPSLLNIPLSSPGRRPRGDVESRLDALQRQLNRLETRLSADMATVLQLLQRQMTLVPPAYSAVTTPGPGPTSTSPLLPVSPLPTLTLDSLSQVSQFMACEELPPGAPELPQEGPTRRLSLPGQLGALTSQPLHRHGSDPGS

Row | Compound | hERG current change (%, negative = inhibition) at 1uM [%]
1 | Cc1cc(/C=N/NC(N)=S)c(C)n1-c1ccc(Cl)cc1 | 1.13
2 | COc1ccc(/C=C(\NC(=O)c2ccc([N+](=O)[O-])cc2)C(=O)NCCCN2CCOCC2)cc1 | -41
3 | O=C(O)C(=O)O.O=[N+]([O-])c1cccc(OCCN2CCC(Cc3ccccc3)CC2)c1 | -23.6
4 | CSc1oc(-c2ccc(F)cc2)nc1S(=O)(=O)c1ccccc1 | -1.68
5 | Cc1ccc(Cn2c(C3CCCN3c3nc(C)cs3)nc3cc(C(F)(F)F)ccc32)cc1 (stereo not shown) | 8.04
6 | CN1CCN(c2ccc(S(=O)(=O)N3CCCCC3)cc2NC(=O)Cc2c(F)cccc2Cl)CC1 | -7.39
7 | COc1ccc(N2CCN(CC(O)c3c[nH]c4ccc(OC)cc34)CC2C)cc1 (stereo not shown) | -50.6
8 | O=C(OCc1ccc([N+](=O)[O-])cc1)c1cc(S(=O)(=O)N2CCCCC2)ccc1N1CCOCC1 | -77.9
9 | O=C(N/N=C/c1cc([N+](=O)[O-])cc([N+](=O)[O-])c1O)C(O)(c1ccccc1)c1ccccc1 | 0.978
10 | Br.Nc1nc(-c2ccc(Br)cc2)cs1 | -2.25
11 | CC1CCCCN1CCNC(=O)CCc1nnc2n(Cc3ccccc3)c(=O)c3ccccc3n12 (stereo not shown) | -8.67
12 | CC1(c2nnc(-c3ccncc3)o2)CC(c2cccc(Cl)c2)=NO1 (stereo not shown) | 13.4
13 | CCN1C(=O)/C(=C2\C=Cc3cc(C)ccc3N2CC)OC1=S | 14
14 | CCOCCCNc1nc2c(C)cccn2c(=O)c1/C=C1\SC(=S)N(C(C)CC)C1=O (stereo not shown) | 10.1
15 | COc1cccc(-c2c(-c3cc(OC)cc(OC)c3)n(C)c3ccc(-c4ccc5[nH]ccc5c4)cc23)c1 | 11.8
16 | Cn1c(=O)cc(SCC(=O)N2CCCC2)c2ccccc21 | 9.79
17 | O=c1[nH]cnc2sc(-c3ccccc3)cc12 | 6.92
18 | CC(NC(=O)c1ccc2c(c1)OCO2)C1CCCO1 (stereo not shown) | -0.0414
19 | OC(COC(c1ccc(Cl)cc1)c1ccc(Cl)cc1)CN1CCCC1 (stereo not shown) | -75.2
20 | CCOC(=O)C1(CCOc2ccccc2)CCN(Cc2ccc(C)s2)CC1 | -65.4
21 | CCOc1ccc(C(=O)n2cnnc2N)cc1 | 16.9
22 | COC(=O)c1sccc1-n1cccc1C(=O)N1CCOCC1 | -11.6

Row | Compound | hERG current change (%, negative = inhibition) at 1uM [%]
23 | COc1ccc(CCn2c(=N)c(C(=O)NCC3CCCO3)cc3c(=O)n4cccc(C)c4nc32)cc1OC (stereo not shown) | -87.1
24 | CCOc1ccc(Nc2nc(N)nc(CN(C)C3CCCCC3)n2)cc1 | -58.2
25 | CC(C)(C)NC(=O)c1ccc2nsnc2c1 | 6.08
26 | CCCNc1nc(C)cc(-c2cc(C(=O)NCc3ccccc3)on2)n1 | 12
27 | C=CCn1c(SCC(=O)Nc2sccc2C(N)=O)nc2ccc(Cl)cc2c1=O | 1.53
28 | COc1ccc(-c2csc(N(CCCN(C)C)C(=O)c3ccc(C)cc3)n2)cc1.Cl | -17.2
29 | CCOC(=O)c1nn(-c2ccc(F)cc2)c(=O)cc1OCC(=O)Nc1ccc(OCC)cc1 | 10.8
30 | Cc1ccc(S(=O)(=O)Nc2ccc(-c3ccc4nncn4n3)cc2)cc1 | 24.9
31 | COc1ccc(N=C2SC(CC(=O)Nc3ccccc3)C(=O)N2CCN2CCOCC2)cc1 (stereo not shown) | 3.66
32 | Cc1ccc(S(=O)(=O)N2CCC(C(=O)OCC(=O)N(CC(C)C)C3CCS(=O)(=O)C3)CC2)cc1C (stereo not shown) | 10.8
33 | Cc1nn(CC(=O)OCC(=O)Nc2ccccc2[N+](=O)[O-])c(C)c1[N+](=O)[O-] | 7.87
34 | CCCn1c2ccccc2c2cnn(CC(=O)N3CCOCC3)c(=O)c21 | 7.27
35 | Cn1c(=O)[nH]c(=O)c2c1nc(SCC(N)=O)n2Cc1cccc(Br)c1 | 4.47
36 | Cc1c(N=C2NC(=O)/C(=C/c3cccc([N+](=O)[O-])c3)S2)c(=O)n(-c2ccccc2)n1C | 12.1
37 | Cc1nc2ccc([N+](=O)[O-])cc2c(=O)n1Cc1ccc(F)cc1 | -9.51
38 | CC1C=CCC2C(=O)N(c3ccccc3OC(=O)c3cccs3)C(=O)C12 (stereo not shown) | 9.04
39 | N=c1nc(N)nc2n1NC(c1ccc(F)cc1)=CS2 | -3.69
40 | Cc1ccc(-c2nc(CS(=O)(=O)CC(=O)NCCN3CCCC3)c(C)o2)cc1 | 7.76
41 | CCCCCC(O)(CCN1CCCCC1)c1ccccc1.Cl (stereo not shown) | -84.7
42 | CCOC(=O)C1(CCc2ccccc2)CCN(Cc2ccn[nH]2)CC1 | -43.8
43 | O=C(Oc1ccc2ccc(=O)oc2c1)c1ccco1 | -53.7
44 | Cc1cc(C(=O)NC2CCCc3c2cnn3-c2ccc(C(C)(C)C)cc2)nn1C (stereo not shown) | 16.5

Row | Compound | hERG current change (%, negative = inhibition) at 1uM [%]
45 | COc1ccc2oc(=N)c(-c3nnc4n3CCCCC4)cc2c1 | 1.02
46 | CCc1cc(=O)oc2c(C)c(OCC(=O)NCCCn3ccnc3)ccc12 | 5.28
47 | OC(CNCC1(N2CCCCC2)CCCCC1)COc1ccc(Cl)cc1Cl (stereo not shown) | -74.2
48 | CCN(CC)CCSc1nnc2c3cc(C)ccc3n(Cc3ccccc3)c2n1 | -81.6
49 | COC(=O)c1sc(NC(=S)NC(=O)c2ccccc2F)nc1C | 2.7
50 | Cc1cc(F)c(F)c(C(=O)N2CCC(C)CC2)c1Cl | 5.24
51 | N=c1c(S(=O)(=O)c2ccc(Cl)cc2)cc2c(=O)n3ccccc3nc2n1C1CCCC1 | 13.9
52 | CCOc1ccc(CN2CCN(C/C=C/c3ccc(OC)cc3)CC2CCO)cc1 (stereo not shown) | -77.1
53 | COC(=O)C(NC(C)=O)(Nc1ccc(C)cn1)C(F)(F)F (stereo not shown) | 21.1
54 | COc1ccc(-c2[nH]c(-c3ccc(C)cc3)nc2SCC(=O)Nc2nccs2)cc1 | 21.6
55 | OCC1(CCc2ccccc2)CCN(Cc2cccn2-c2cccnc2)CC1 | -23.3
56 | COC(=O)c1ccccc1NC(=O)CN1CCCCCC1 | 16.5
57 | O=C(O)CCCCCCCCCCCc1ccccc1 | 12.7
58 | N#Cc1c(N)n(CCc2ccc(F)cc2)c2nc3ccccc3nc12 | 19.9
59 | C=CCC(=O)N(CC)CC1CCCN(CCc2cccc(F)c2)C1 (stereo not shown) | -17.6
60 | Cc1ccc(C(C)NC(=O)CSc2ccc(S(=O)(=O)N3CCOCC3)cn2)cc1C (stereo not shown) | 5.8
61 | O=C(CCC(F)(F)F)N1CCCC(CO)(CCc2ccccc2)C1 (stereo not shown) | -3.42
62 | c1ccc(CN2CCC(Nc3ncnc4sccc34)CC2)cc1 | -31.2
63 | Cc1ccc(NC(=O)N(Cc2nc3ccccc3c(=O)[nH]2)Cc2cccs2)cc1 | 5.74
64 | Cc1cccnc1NC(=O)Nc1cccc2ccccc12 | 0.589
65 | CCOCCN1CCN(c2c(CC)c(C)nc3cc(-c4cc(OC)cc(OC)c4)nn23)CC1 | -14
66 | Cc1ccc2[nH]cc(C(=O)CCl)c2c1 | 15.2

Row | Compound | hERG current change (%, negative = inhibition) at 1uM [%]
67 | O=C(NCCNC(=O)c1cccnc1)c1ccc(Br)cc1 | 29.6
68 | CC[C@]12CCCN3CCc4c(n(c5ccccc45)[C@@](O)(C(=O)OC)C1)[C@@H]32 | -85.4
69 | COc1ccc(CNS(=O)(=O)c2ccc3c(c2)CCN3C(=O)C2CC2)cc1 | 5.86
70 | Cc1ccc(Nc2nc(N)nc(CSc3nc(C)cc(C)n3)n2)cc1 | 8.5
71 | CSc1ccc(C(=O)C2CCCN(Cc3cccc4nccnc34)C2)cc1 (stereo not shown) | -82
72 | COc1ccc([N+](=O)[O-])cc1N(CC(O)CN1CCCCC1)S(=O)(=O)c1ccccc1 (stereo not shown) | 2.16
73 | O=C(c1ccc2c(c1)OCO2)C1CCCN(Cc2ccc(F)c(F)c2)C1 (stereo not shown) | 5.03
74 | CC(C)Cc1cc(CN2CCC(CO)(Cc3cccc(C(F)(F)F)c3)CC2)[nH]n1 | -66
75 | C[n+]1c2n(c3ccccc31)N=C(c1ccc(Br)cc1)CS2.[Br-] | -53.1
76 | CN1CCN(c2ccccc2NC(=O)Cc2ccc(Cl)cc2)CC1 | -59.4
77 | CCN1CCN(CCCOc2ccccc2-c2ccccc2)CC1.O=C(O)C(=O)O | -16.6
78 | CCCNC(=O)CS(=O)(=O)Cc1nc(-c2cccc(OC)c2)oc1C | -284
79 | Cc1oc(-c2ccc(Cl)cc2)nc1CN1CCCC(C(=O)NCc2cccnc2)C1 (stereo not shown) | -43.6
80 | CCOC(=O)C1(CCCc2ccccc2)CCN(C2CCCC2)CC1 | -66.1
81 | Cc1ccc(=O)n(C(C(=O)NCc2ccco2)C(=O)c2ccc(F)cc2)c1 (stereo not shown) | 6.1
82 | CCN1CCN(c2ccc([N+](=O)[O-])cc2C#N)CC1 | -49.8
83 | Cc1cc(NC(=O)CSc2nc3c(c(=O)n2-c2ccccc2)SC(C)C3)no1 (stereo not shown) | -8.78
84 | COC(=O)c1cccc(NC(=O)c2ccc(S(=O)(=O)N3CCN(C)CC3)cc2)c1 | 16.5
85 | Nc1c2c(nc3ccn(Cc4ccccc4)c(=O)c13)CCC2 | -59
86 | COc1cccc(C(=O)Nc2cccc(C(C)=O)c2)c1 | 11.4
87 | Nc1nnc(SCC(=O)OCc2ccccc2)s1 | 14.4
88 | COc1ccccc1/C=C/CN1CCC(n2nccc2NC(=O)C2CC2)CC1 | -37.8
